From PubChem BioAssay AID588689 (Southern Research Specialized Biocontainment Screening …, 2011)
The whole screen tested about 340,000 compounds, of which about 1,000 (0.29%) were called active. No stated cut-off is given here; in the data, inconclusive means inhibition above about 29% without an active follow-up result; inactive means below that. Not all results are given here. Measured potencies and affinities stand elsewhere.

Target: Genome polyprotein (Dengue virus type 2 (strain 16681-PDK53)) (UniProt P29991)
Assay: Dengue-2 NS5 methyltransferase inhibitors, primary screen, biochemical, confirmation dose response (AID 588689)
Conditions: Dengue-2 NS5 methyltransferase capping enzyme assay, at 25 µM, stronger effect = higher value
[1] = measured here: pilot screen replicate inhibition

COc1ccc(NC(=O)Cc2c(C(=O)O)n(C)c3ccccc23)cc1OC
inhibition: -17.2% (inactive)

C[C@H](CO)N1C[C@H](C)[C@@H](CN(C)C(=O)Nc2ccccc2)Oc2c(NC(=O)Cc3ccccc3)cccc2C1=O
inhibition: -4% (inactive)

COC(=O)c1cc2c(-c3ccccc3)cc3ccccn3c-2c1C(=O)OC
inhibition: 27.1% (inactive)

COC(=O)c1c(C(=O)OC)c2ccccn2c1C(=O)c1ccccc1
inhibition: -4.66% (inactive)

COc1ccc(CN(C)C(C)C(=O)Nc2ccc(S(=O)(=O)N3CCCCC3)cc2)cc1F (configuration not stated)
inhibition: 0.37% (inactive)

CSCCC(C(=O)OCC(=O)c1ccc(C)c(C)c1)N1C(=O)c2cc(Cl)c(Cl)cc2C1=O (configuration not stated)
inhibition: 10.7% (inactive)

O=C1NCCCC2c3c(cc(Br)c(O)c3Br)OC12N1CCCCC1 (configuration not stated)
inhibition: 10.4% (inactive)

O=C1NCCCC2c3c(cc(Br)c(O)c3Br)OC12N1CCOCC1 (configuration not stated)
inhibition: 17% (inactive) | inhibition [1]: -2.28%

CCOC(=O)C(NC(=O)Cc1ccccc1)(Nc1cc(C)on1)C(F)(F)F (configuration not stated)
inhibition: -5.64% (inactive)

CCCn1c(SCC(=O)c2[nH]c(C)c(C(C)=O)c2C)n[nH]c1=O
inhibition: -15.1% (inactive)

COc1ccc(CCNC(=O)C2CC(c3ccc([N+](=O)[O-])cc3)=NO2)cc1 (configuration not stated)
inhibition: 2.79% (inactive)

CN(C1CCCCC1)S(=O)(=O)c1cn(C)c(=O)n(C)c1=O
inhibition: -3.31% (inactive)

COc1cc(C=NNC(=O)c2ccccc2NS(=O)(=O)c2cccs2)cc(OC)c1O
inhibition: 2.21% (inactive)

O=C(NN=Cc1ccc(O)cc1)c1ccccc1NS(=O)(=O)c1cccs1
inhibition: 2.92% (inactive)

O=c1cc(-c2nn[nH]n2)[nH]c(=O)[nH]1
inhibition: -0.8% (inactive)

O=C(CN1C(=O)c2cccc([N+](=O)[O-])c2C1=O)N1CCc2ccccc2C1
inhibition: -5.49% (inactive)

O=c1c(C(c2ccc(Br)cc2)c2c(O)nc3n(c2=O)CCS3)c(O)nc2n1CCS2
inhibition: 11.7% (inactive)

O=c1c(C(c2ccc(O)cc2)c2c(O)nc3n(c2=O)CCCS3)c(O)nc2n1CCCS2
inhibition: 60.7% (inactive)

O=c1c(C(c2ccc(F)cc2)c2c(O)nc3n(c2=O)CCS3)c(O)nc2n1CCS2
inhibition: -0.78% (inactive)

O=c1c(C(c2ccc(Cl)cc2)c2c(O)nc3n(c2=O)CCS3)c(O)nc2n1CCS2
inhibition: 3.89% (inactive)

O=Cc1ccc(F)c([B-](F)(F)F)c1
inhibition: -5.86% (inactive)

COc1ccc(N2CC(C(=O)NC3CCCCC3)CC2=O)cc1 (configuration not stated)
inhibition: -15.2% (inactive)

NC(=S)N=Nc1c(O)[nH]c2ccccc12
inhibition: -8.45% (inactive)

NC(=S)N=Nc1c(O)[nH]c2ccc(F)cc12
inhibition: 1.93% (inactive)

Cc1ccc(C)c(S(=O)(=O)NC2CCSC2=O)c1 (configuration not stated)
inhibition: 0% (inactive)

COc1ccc(NS(=O)(=O)c2cc(NC(=O)c3cccc(OCc4c(C)noc4C)c3)ccc2OC)cc1
inhibition: -4.53% (inactive)

Clc1ccc(Oc2nc(Oc3ccc(Cl)cc3)nc(N3CCOCC3)n2)cc1
inhibition: 5.62% (inactive)

CC(NC(=O)C12CC3CC(CC(C3)C1)C2)C(=O)N/N=C/C1=C(N2CCOCC2)C(=C\c2ccccc2)/CC1 (configuration not stated)
inhibition: -2.59% (inactive)

CN(C)c1cccc2c1C(=O)c1ccccc1C2=O
inhibition: 2.91% (inactive)

CN(CCO)C(=O)c1cccc2c1-c1ccccc1C2=O
inhibition: 2.07% (inactive)

Cc1nnc(NC(=O)CSc2nnc(CCNC(=O)c3ccccc3F)n2C)s1
inhibition: -9.78% (inactive)

Cc1oc2c(O)c(O)ccc2c(=O)c1-c1ccccc1
inhibition: 1.39% (inactive)

O=C1c2ccccc2C(=O)c2c1ccc(O)c2O
inhibition: 0% (inactive)

O=C(O)c1cccc(O)c1O
inhibition: 2.93% (inactive)

Cc1cc(=O)oc2c(O)c(O)ccc12
inhibition: 0.73% (inactive)

CC(C)(Oc1ccc(Cl)cc1)C(=O)Nc1ccc2oc(-c3ccncc3)nc2c1
inhibition: 2.08% (inactive)

COc1cc(C)c(S(=O)(=O)NCc2ccc3c(c2)OCO3)cc1C
inhibition: -1.39% (inactive)

Cc1nn(-c2ccccc2)nc1CNC(=O)C(C)Cc1ccccc1 (configuration not stated)
inhibition: -2.38% (inactive)

O=C(C1=C[C@H](C2CCCCC2)C[C@H](OCc2ccc(CO)cc2)O1)N1CCOCC1
inhibition: -6.54% (inactive)

CSC[C@H](NC(=O)Cc1c(C)c2cc3c(C)c(C)oc3cc2oc1=O)C(=O)N[C@@H](Cc1ccccc1)C(=O)O
inhibition: 1.4% (inactive)

CCCCC(NC(=O)Cc1c(C)c2cc3c(C)c(C)oc3c(C)c2oc1=O)C(=O)O (configuration not stated)
inhibition: 1.31% (inactive)

CCCC(NC(=O)Cc1c(C)c2cc3c(C)c(C)oc3c(C)c2oc1=O)C(=O)N[C@@H](Cc1ccccc1)C(=O)O (some centres not stated)
inhibition: 1.45% (inactive)

Cc1c(CC(=O)N[C@@H](C)C(=O)O)c(=O)oc2c(C)c3occ(-c4ccccc4)c3cc12
inhibition: -0.65% (inactive)

CCCOc1ccc(NC(=O)CC2C(=O)N(CC)C(=S)N2Cc2cccs2)cc1 (configuration not stated)
inhibition: -2.45% (inactive)

C/C(=C\c1cccc(Cl)c1)C(=O)c1c(C)cc(C)[nH]c1=O
inhibition: 0.68% (inactive)

COc1ccc(S(=O)(=O)N2CCN(c3ccccc3)CC2)cc1
inhibition: -2.22% (inactive)

Cc1cccc(N2CCN(c3nc(C)cc(C)c3C#N)CC2C)c1 (configuration not stated)
inhibition: -4.66% (inactive)

COc1ccc(OC)c(/C=C2\SC(=S)N(C(C(=O)O)c3ccccc3)C2=O)c1 (configuration not stated)
inhibition: -26.1% (inactive)

COc1cccc(/C=C2\SC(=S)N(c3cccnc3)C2=O)c1OC
inhibition: 6.89% (inactive)

COc1ccc(/C=C2\SC(=S)N(C(C(=O)O)c3ccccc3)C2=O)c(OC)c1 (configuration not stated)
inhibition: -11.9% (inactive)

O=C1/C(=C/c2cccs2)SC(=S)N1c1ccccc1
inhibition: -4.85% (inactive)

CCOc1ccc(/C=C2/SC(=S)N(C(C(=O)O)c3ccccc3)C2=O)cc1OCC (configuration not stated)
inhibition: 22.1% (inactive)

CCOc1ccc(/C=C2\SC(=S)N(C(C(=O)O)c3ccccc3)C2=O)cc1OC (configuration not stated)
inhibition: 16.8% (inactive)

COc1cccc(/C=C2\SC(=S)N(N3CCOCC3)C2=O)c1OC
inhibition: -5.48% (inactive)

O=C(O)C(c1ccccc1)N1C(=O)/C(=C\c2ccc(-c3ccccc3Cl)o2)SC1=S (configuration not stated)
inhibition: 12.4% (inactive)

CC1(C(=O)N2CCN(c3ccc([N+](=O)[O-])cc3)CC2)CC1(Cl)Cl (configuration not stated)
inhibition: -2.36% (inactive)

CN(CC(=O)Nc1ccc(F)cc1)C(=O)CSc1nccn1C
inhibition: 7.2% (inactive)

Cn1nc(C(=O)NCc2cccc(Cl)c2)c2c1-c1ccccc1S(=O)(=O)C2
inhibition: 5.32% (inactive)

COc1cccc(C(=S)N2CCOCC2)c1OS(=O)(=O)c1ccc(Cl)cc1
inhibition: 1.61% (inactive)

CC(C)Cc1ccc(C(C)NC(=O)Cc2ccc(S(=O)(=O)N3CCOCC3)s2)cc1 (configuration not stated)
inhibition: -1.45% (inactive)

O=C(Nc1ccccc1[N+](=O)[O-])c1cccc(N2C(=O)CCC2=O)c1
inhibition: -7.81% (inactive)

O=C(O)c1cnc(-c2ccccc2)nc1C(F)(F)F
inhibition: -8.19% (inactive)

COC(=O)Nc1nc(-c2ccccc2)c(C(=O)c2ccccc2)s1
inhibition: -4.12% (inactive)

COc1cccc(-c2ccc3ncnc(NCc4cccc(C)c4)c3c2)c1
inhibition: -0.8% (inactive)

COc1ccc(CNC(=O)/C=C/c2cc3c(cc2Br)OCO3)cc1
inhibition: -8.34% (inactive)

COc1cc(C(=O)O)c2c(c1C)OC(=O)c1c(C)cc(O)c(C=O)c1O2
inhibition: 0.72% (inactive)

COc1cc(/C=C2\OC(=O)c3c(OC)cccc32)ccc1O
inhibition: -20.1% (inactive)

O=C(O)C1C2CCC(O2)C1C(=O)Nc1ccc(Br)cc1F (configuration not stated)
inhibition: -6.36% (inactive)

C=CCC[C@@H](Cc1ccc(F)cc1)C(=O)OC[C@@H](Cc1ccccc1)NC(=O)[C@@H](CC=C)CC(=O)N[C@@H](CO)Cc1ccccc1
inhibition: -4.81% (inactive)

N=C1/C(=C/c2cccs2)C(=O)N=C2SN=C(SCc3ccccc3)N12
inhibition: -11.6% (inactive)

CC(C)CSC1=NSC2=NC(=O)/C(=C\c3cccs3)C(=N)N12
inhibition: 24.3% (inactive)

CCCCCCCCCCNC(=O)CCn1[nH]c(=O)c2ccccc2c1=O
inhibition: -4.1% (inactive)

Cc1cccc(C)c1OCCn1nnc2ccccc21
inhibition: 1.31% (inactive) | inhibition [1]: -3.03%

COc1cc(/C=C2\C(=O)N(CCC#N)N=C2C)ccc1OCC(=O)Nc1ccccc1
inhibition: 27.7% (inactive)

COc1ccc(/C=C2\N=C(C)N(c3ccc(C(=O)O)cc3)C2=O)cc1OC
inhibition: -13.8% (inactive)

COc1cc(/C=C2/C(=O)N(c3ccc(C(=O)O)cc3)N=C2C)cc(OC)c1O
inhibition: -28.1% (inactive)

COc1cc(/C=C2/C(=O)N(c3cccc(Br)c3)N=C2C)cc(OC)c1O
inhibition: -25.2% (inactive)

Cc1ccccc1NC(=O)Cn1nnc(S(=O)(=O)c2ccc(C(C)(C)C)cc2)c1N
inhibition: -3.62% (inactive)

NC(=O)N/N=C/c1ccc(-c2cccc(C(F)(F)F)c2)o1
inhibition: -7.73% (inactive)

Fc1cccc(/C=C2\CCCC3=C2NC(=S)NC3c2cccc(F)c2)c1 (configuration not stated)
inhibition: 3.88% (inactive)

Cc1ccc(SC2=C(Sc3ccc(C)cc3)C(=O)c3ccccc3C2=O)cc1
inhibition: 22.2% (inactive)

COC1=C(Nc2ccc(C)cc2)C(=O)c2ccccc2C1=O
inhibition: 1.28% (inactive)

COc1ccc(CN2CC(C(=O)NCCN3CCOCC3)CC2=O)cc1 (configuration not stated)
inhibition: 0.54% (inactive)

O=C(CN1C(=O)COc2ccc(Cl)cc21)N1CCc2ccccc21
inhibition: -2.43% (inactive)

Cc1cc(C)n(-c2nc3ccccc3c(=O)n2OCC#N)n1
inhibition: -1.94% (inactive)

CC(=O)Oc1ccc(N(C(C)=O)S(=O)(=O)c2ccccc2)c2ccccc12
inhibition: 6.04% (inactive)

CC(=O)Oc1ccc(N(C(C)=O)S(=O)(=O)c2ccc(C)cc2)c2ccccc12
inhibition: -8.55% (inactive)

O=C(NCCCn1ccnc1)c1ccc(Cl)s1
inhibition: -4.6% (inactive)

O=S(=O)(O)c1ccc(N=Nc2ccccc2)cc1
inhibition: -9.54% (inactive)

O=S(=O)(Nc1ccc(N=Nc2ccc(O)c3ccccc23)cc1)c1ccccc1
inhibition: 6.54% (inactive)
